“And” between values parts separate entries of the source, which are not always exact repeats. Equal values may be shown once. Results filed as inconclusive are left out. Where a structure was tested more than once in an assay, its records may differ in their call. The source made the active and inactive calls. Rule for the calls: active = hit-call score of the fitted dose curve at least 0.9, where 1 is the maximum; inconclusive = response in the unintended direction; inactive = score below 0.9.
Experiments:
NCBI gene 100848466 = experiment: NVS_NR_bPR: NovaScreen (NVS) Nuclear Receptor Binding Assay for bovine Progextron Receptor (PR) (AID 2283343);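 for AC50: actives lower bound radioligand signal below DMSO meaning displacement of the label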
Outline: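 Bovine uterine membrane preparation; radioligand displacement read by scintillation counting 18 h after dosing. Primary screen single concentration, 25 uM, in duplicate; actives followed up in concentration series. Signal loss versus DMSO baseline.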

[1] = target: chimpanzee Androgen Receptor (AR), AR (gene 747460) (UniProt O97775); experiment: NVS_NR_cAR: NovaScreen (NVS) Nuclear Receptor Binding Assay for chimpanzee Androgen Receptor (AR) (AID 2283346);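 note: radioligand displacement from AR measured by scintillation counting in a cell-free assay; a loss of bound radioligand signal versus DMSO counts as binding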
chimpanzee Androgen Receptor (AR), AR (gene 747460), sequence (O97775 whole entry, looked up): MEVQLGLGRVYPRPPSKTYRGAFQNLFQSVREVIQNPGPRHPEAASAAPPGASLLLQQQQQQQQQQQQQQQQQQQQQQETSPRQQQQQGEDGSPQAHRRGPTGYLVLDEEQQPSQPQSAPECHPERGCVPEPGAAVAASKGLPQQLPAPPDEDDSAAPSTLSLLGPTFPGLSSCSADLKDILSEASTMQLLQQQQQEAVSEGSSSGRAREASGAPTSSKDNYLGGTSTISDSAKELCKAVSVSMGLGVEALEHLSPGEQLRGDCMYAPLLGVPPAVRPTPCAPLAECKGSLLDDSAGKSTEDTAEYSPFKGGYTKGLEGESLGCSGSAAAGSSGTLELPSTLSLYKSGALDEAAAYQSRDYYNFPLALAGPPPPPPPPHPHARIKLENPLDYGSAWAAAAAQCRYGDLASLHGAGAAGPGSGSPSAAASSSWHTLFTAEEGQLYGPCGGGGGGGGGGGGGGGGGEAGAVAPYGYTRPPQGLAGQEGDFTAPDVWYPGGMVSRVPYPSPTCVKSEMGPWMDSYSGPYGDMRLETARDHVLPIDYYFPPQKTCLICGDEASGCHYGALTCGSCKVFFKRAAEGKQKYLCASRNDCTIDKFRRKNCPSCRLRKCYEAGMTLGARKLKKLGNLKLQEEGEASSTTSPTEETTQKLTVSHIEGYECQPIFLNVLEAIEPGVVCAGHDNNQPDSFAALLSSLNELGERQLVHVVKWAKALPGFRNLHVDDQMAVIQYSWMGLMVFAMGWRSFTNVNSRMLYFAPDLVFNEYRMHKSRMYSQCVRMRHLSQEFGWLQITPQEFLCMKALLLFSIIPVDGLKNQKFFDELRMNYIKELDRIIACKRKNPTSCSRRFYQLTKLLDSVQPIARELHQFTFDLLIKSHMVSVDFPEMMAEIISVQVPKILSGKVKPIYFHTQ
Outline: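 Radioligand binding to chimpanzee AR expressed in Sf9/Sf21 cells, cell-free, measured 72 h after dosing by lysate-based scintillation counting. Loss of signal vs DMSO; initial duplicate screen at 25 uM, actives retested in concentration series.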

[2] = target: Estrogen receptor (Homo sapiens) (UniProt P03372); experiment: OT_ER_ERaERa_1440: Odyssey Thera (OT) 24-hour HEK293T Protein-Complementation Assay for Estrogen Receptor-alpha/-alpha Homodimer (AID 2283349);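 note: hits raise fluorescence above DMSO for agonists and antagonists alike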
Estrogen receptor (Homo sapiens), sequence (P03372 whole entry, looked up, the tested form may be a part): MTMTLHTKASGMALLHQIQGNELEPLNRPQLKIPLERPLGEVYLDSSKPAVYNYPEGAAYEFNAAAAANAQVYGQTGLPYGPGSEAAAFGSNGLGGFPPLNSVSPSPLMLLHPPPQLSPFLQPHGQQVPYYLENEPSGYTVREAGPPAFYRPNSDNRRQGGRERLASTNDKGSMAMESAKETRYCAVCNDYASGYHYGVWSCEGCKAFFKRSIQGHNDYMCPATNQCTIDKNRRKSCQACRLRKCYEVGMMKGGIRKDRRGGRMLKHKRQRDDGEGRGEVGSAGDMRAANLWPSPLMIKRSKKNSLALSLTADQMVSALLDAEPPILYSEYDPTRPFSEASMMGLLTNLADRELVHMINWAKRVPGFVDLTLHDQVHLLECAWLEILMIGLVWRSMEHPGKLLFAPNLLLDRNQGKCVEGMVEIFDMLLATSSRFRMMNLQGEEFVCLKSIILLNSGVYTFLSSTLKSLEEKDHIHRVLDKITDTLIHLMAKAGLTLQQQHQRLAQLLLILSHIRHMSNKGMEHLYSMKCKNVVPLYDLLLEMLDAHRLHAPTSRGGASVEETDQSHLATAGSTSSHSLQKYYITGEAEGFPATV
Outline: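 HEK293T cells stably expressing the human ER alpha ligand-binding domain (aa 310-547) as a homodimer PCA were dosed for 24 hours. Fluorescence intensity was read by laser scanning cytometry, and gain of signal was fitted relative to DMSO vehicle.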

[3] = target: Estrogen receptor (Homo sapiens) (UniProt P03372); experiment: OT_ER_ERaERa_0480: Odyssey Thera (OT) 8-hour HEK293T Protein-Complementation Assay for Estrogen Receptor-alpha/-alpha Homodimer (AID 2283351);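 note: rise in fluorescence from reassembled reporter fragments on ERα LBD homodimer in nucleus or whole cell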
Outline: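 Binding reporter in which dimerisation of ERα LBD (aa 310-547) fusions reconstitutes a fluorescent reporter in HEK293T cells. Compounds incubated 8 h; mean fluorescence intensity increase versus DMSO scored.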

[4] = target: T1, Estrogen receptor (Homo sapiens) + Estrogen receptor beta (Homo sapiens) (UniProt P03372+Q92731); experiment: OT_ER_ERaERb_0480: Odyssey Thera (OT) 8-hour HEK293T Protein-Complementation Assay for Estrogen Receptor-alpha/-beta Heterodimer (AID 2283352)
T1 sequence (P03372 whole entry, looked up, the tested form may be a part): as above
T1 sequence (Q92731 whole entry, looked up, the tested form may be a part): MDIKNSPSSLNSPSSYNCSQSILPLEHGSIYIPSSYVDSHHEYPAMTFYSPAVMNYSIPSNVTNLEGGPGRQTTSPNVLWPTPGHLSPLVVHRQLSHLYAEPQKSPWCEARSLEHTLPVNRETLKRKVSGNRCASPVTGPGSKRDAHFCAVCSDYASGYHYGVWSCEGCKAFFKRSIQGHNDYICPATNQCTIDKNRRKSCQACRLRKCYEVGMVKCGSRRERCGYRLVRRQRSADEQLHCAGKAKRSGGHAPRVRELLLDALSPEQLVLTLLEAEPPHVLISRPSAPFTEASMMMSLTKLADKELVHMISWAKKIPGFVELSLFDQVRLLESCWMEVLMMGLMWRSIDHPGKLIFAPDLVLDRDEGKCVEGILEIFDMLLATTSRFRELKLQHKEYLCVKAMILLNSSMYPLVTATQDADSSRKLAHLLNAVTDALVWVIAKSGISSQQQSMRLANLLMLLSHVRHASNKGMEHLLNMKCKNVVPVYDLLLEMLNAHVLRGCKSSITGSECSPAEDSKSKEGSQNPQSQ
Outline: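 Human HEK293T cells were treated for 8 hours and receptor heterodimerisation was detected through reconstitution of a fluorescent reporter split between ER-alpha and ER-beta ligand-binding domains. Activity was analysed as gain of signal against DMSO.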

[5] = target: T1, Estrogen receptor (Homo sapiens) + Estrogen receptor beta (Homo sapiens); experiment: OT_ER_ERaERb_1440: Odyssey Thera (OT) 24-hour HEK293T Protein-Complementation Assay for Estrogen Receptor-alpha/-beta Homodimer (AID 2283356);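 note: heteromer of ER alpha and ER beta binding domains; hits raise reporter fluorescence and both agonists and antagonists give an increase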
Outline: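 24 h exposure; HEK293T PCA cells with ERα/ERβ LBD fragments; signal rise in nuclear or whole-cell fluorescence over vehicle.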

[6] = target: Estrogen receptor beta (Homo sapiens) (UniProt Q92731); experiment: OT_ER_ERbERb_0480: Odyssey Thera (OT) 8-hour HEK293T Protein-Complementation Assay for Estrogen Receptor-beta/-beta Homodimer (AID 2283357);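 note: active means signal gain over DMSO baseline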
Estrogen receptor beta (Homo sapiens), sequence (Q92731 whole entry, looked up, the tested form may be a part): as above
Outline: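 Fluorescence intensity, nuclear for agonists and nuclear plus cytoplasmic for antagonists, was quantified by laser scanning cytometry versus vehicle after 8 h treatment. The cells were HEK293T stably carrying ER beta LBD fragment-complementation partners.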

[7] = target: human Constitutive Androstane Receptor (CAR), NR1I3 (gene 9970) (UniProt Q14994); experiment: NVS_NR_hCAR_Antagonist: NovaScreen (NVS) Nuclear Receptor Binding Assay for human Constitutive Androstane Receptor Antagonism (CAR) (AID 2283344)
human Constitutive Androstane Receptor (CAR), NR1I3 (gene 9970), sequence (Q14994 whole entry, looked up): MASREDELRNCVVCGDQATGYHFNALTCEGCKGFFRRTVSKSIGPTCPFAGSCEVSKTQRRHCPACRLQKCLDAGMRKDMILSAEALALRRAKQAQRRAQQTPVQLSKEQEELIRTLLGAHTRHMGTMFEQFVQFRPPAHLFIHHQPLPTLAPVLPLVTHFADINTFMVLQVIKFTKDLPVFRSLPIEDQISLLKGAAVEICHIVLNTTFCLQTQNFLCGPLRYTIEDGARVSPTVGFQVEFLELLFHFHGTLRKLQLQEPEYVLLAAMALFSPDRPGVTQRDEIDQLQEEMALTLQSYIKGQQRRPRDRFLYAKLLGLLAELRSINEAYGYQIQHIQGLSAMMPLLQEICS
Outline: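 Cell-free TR-FRET binding read 1 h after dosing, antagonist mode; loss of signal versus DMSO baseline. Primary screen in duplicate at a single 25 uM; actives retested in concentration series.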

[8] = target: Estrogen receptor (Homo sapiens) (UniProt P03372); experiment: NVS_NR_hER: NovaScreen (NVS) Nuclear Receptor Binding Assay for human Estrogen Receptor (ER) (AID 2283348)
Outline: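 Radioligand competitive displacement binding to estrogen receptor from MCF7 extract, cell-free; 18 h after dosing, scintillation read-out. Primary screen in duplicate at 25 uM; actives followed up in concentration series; loss of signal vs DMSO.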

[9] = target: Androgen Receptor/SRC-1 Co-activator, AR (gene 367) (UniProt P10275); experiment: OT_AR_ARSRC1_0960: Odyssey Thera (OT) 16-hour HEK293T Protein-Complementation Assay for Androgen Receptor/SRC-1 Co-activator (AID 2283353);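 note: actives raise the signal above DMSO so potency reflects increased AR and SRC-1 complex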
Androgen Receptor/SRC-1 Co-activator, AR (gene 367), sequence (P10275 whole entry, looked up, the tested form may be a part): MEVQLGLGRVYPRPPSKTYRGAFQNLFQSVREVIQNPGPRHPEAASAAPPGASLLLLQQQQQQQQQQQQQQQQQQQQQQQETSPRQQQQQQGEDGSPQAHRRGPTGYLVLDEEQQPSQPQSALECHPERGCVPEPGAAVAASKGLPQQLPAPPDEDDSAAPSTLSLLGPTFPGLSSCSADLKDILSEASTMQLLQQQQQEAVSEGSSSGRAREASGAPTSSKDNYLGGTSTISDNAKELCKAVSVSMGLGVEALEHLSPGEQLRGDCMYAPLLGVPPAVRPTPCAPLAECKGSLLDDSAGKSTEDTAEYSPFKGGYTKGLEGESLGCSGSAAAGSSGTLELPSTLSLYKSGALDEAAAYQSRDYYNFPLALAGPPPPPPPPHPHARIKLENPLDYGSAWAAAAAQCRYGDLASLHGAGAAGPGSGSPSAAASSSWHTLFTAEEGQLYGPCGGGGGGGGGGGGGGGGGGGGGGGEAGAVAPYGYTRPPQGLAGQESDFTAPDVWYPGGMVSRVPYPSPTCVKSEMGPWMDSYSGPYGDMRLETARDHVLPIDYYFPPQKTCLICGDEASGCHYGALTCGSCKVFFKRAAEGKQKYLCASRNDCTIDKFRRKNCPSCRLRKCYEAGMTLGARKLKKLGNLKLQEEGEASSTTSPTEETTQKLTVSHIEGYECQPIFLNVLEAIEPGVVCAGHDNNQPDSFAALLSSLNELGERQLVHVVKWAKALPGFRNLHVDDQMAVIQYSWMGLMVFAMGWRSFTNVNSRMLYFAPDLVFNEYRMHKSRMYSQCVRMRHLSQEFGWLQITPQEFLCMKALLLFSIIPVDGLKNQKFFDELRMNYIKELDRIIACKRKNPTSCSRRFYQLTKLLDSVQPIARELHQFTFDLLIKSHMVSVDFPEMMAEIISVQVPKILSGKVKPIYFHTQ
Outline: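 Interaction of AR with SRC-1 was followed by YFP fragment complementation in HEK293T cells after 16 h of dosing. Gain of nuclear-over-cytoplasmic 488 nm fluorescence against DMSO controls defined activity.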

[10] = target: Androgen Receptor/SRC-1 Co-activator, AR (gene 367) (UniProt P10275); experiment: OT_AR_ARSRC1_0480: Odyssey Thera (OT) 8-hour HEK293T Protein-Complementation Assay for Androgen Receptor/SRC-1 Co-activator (AID 2283354);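 note: hits raise the complementation signal above DMSO so AC50 marks enhancers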
Outline: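 HEK293T cells stably expressing AR and SRC-1 fused to Venus YFP fragments, imaged 8 h after dosing. Complementation fluorescence scored as nuclear/cytoplasmic ratio at 488 nm in at least 400 cells per image; gain fitted versus DMSO.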

[11] = test system: guinea pig Histamine Receptor (H2), gene 100729734; experiment: NVS_GPCR_gH2: NovaScreen (NVS) G Protein-Coupled Receptor Assay for guinea pig Histamine Receptor (H2) (AID 2283342)
Outline: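 Radioligand displacement on guinea pig striatal membranes, 1 h after dosing, filter-based scintillation counting; loss of signal versus DMSO. Single-point screen at 25 uM in duplicate, then concentration-response up to 50 uM.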

[12] = target: Retinoic acid receptor alpha (Homo sapiens) (UniProt P10276); experiment: NVS_NR_hRAR_Antagonist: NovaScreen (NVS) Nuclear Receptor Binding Assay for human Retinoic Acid Alpha Receptor Antagonism (RAR) (AID 2283358)
Outline: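 Cell-free TR-FRET binding assay with extracted human RARalpha in antagonist mode, read 2 h after dosing. Loss of signal was fitted relative to DMSO; the primary screen used 25 uM in duplicate, with concentration series on follow-up.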

[13] = target: Bile acid receptor (Homo sapiens) (UniProt Q96RI1); experiment: NVS_NR_hFXR_Agonist: NovaScreen (NVS) Nuclear Receptor Binding Assay for human Farnesoid X Receptor Agonism (FXR) (AID 2283347)
Bile acid receptor (Homo sapiens), sequence (Q96RI1 whole entry, looked up): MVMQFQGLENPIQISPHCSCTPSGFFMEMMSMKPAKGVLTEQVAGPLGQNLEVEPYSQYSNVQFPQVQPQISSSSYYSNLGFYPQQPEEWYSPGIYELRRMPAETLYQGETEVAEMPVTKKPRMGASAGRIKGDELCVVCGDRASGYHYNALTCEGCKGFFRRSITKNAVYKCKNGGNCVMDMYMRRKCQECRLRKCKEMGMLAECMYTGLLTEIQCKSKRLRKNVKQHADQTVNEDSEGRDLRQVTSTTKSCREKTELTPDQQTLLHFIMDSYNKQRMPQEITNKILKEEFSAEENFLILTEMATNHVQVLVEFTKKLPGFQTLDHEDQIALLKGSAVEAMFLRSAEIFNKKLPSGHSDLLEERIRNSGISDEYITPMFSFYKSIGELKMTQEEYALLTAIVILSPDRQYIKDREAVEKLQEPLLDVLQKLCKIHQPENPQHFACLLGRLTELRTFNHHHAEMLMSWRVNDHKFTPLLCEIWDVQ
Outline: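 Cell-free TR-FRET binding assay with extracted human FXR protein, agonist format, read 1 h after dosing. Primary screen at 25 uM single concentration in duplicate, actives retested in concentration series; gain of signal versus DMSO.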

[14] = target: bovine Gamma-Aminobutyric Acid Type A Receptor Agonist (GABAR Agonist), GABRA1 (gene 780973) (UniProt P08219); experiment: NVS_LGIC_bGABAR_Agonist: NovaScreen (NVS) Ligand-Gated Ion Channel Assay for bovine Gamma-Aminobutyric Acid Type A Receptor Agonist (GABAR Agonist) (AID 2283338)
Outline: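 Radioligand binding to bovine cerebellar membranes in agonist format, read by filter-based scintillation counting after 1 h. Primary screen in duplicate at 25 uM, with actives followed in concentration series. Gain of signal versus DMSO.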

[15] = target: rat Glutamate, MK-801 Agonist Site (GluNMDA_MK801), Grin1 (gene 24408) (UniProt P35439); experiment: NVS_LGIC_rGluNMDA_MK801_Agonist: NovaScreen (NVS) Ligand-Gated Ion Channel Assay for rat Glutamate, MK-801 Agonist Site (GluNMDA_MK801) (AID 2283340)
Outline: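 Radioligand binding at MK-801 site in rat forebrain membranes, 1.5 h incubation, filter-based scintillation counting. Initially 25 uM in duplicate; actives then run in concentration-response up to 50 uM, fitted for gain of signal versus DMSO.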

[16] = target: Bile acid receptor (Homo sapiens) (UniProt Q96RI1); experiment: NVS_NR_hFXR_Antagonist: NovaScreen (NVS) Nuclear Receptor Binding Assay for human Farnesoid X Receptor Antagonism (FXR) (AID 2283350)
Outline: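 Cell-free TR-FRET ligand-binding read-out on human FXR (NR1H4) in antagonist mode, measured 1 h after dosing. Primary screen in duplicate at 25 uM, actives retested in concentration series; signal loss scored versus DMSO.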

[17] = target: rat Glycine Receptor, Strychnine-sensitive (GlyRStrySens), Glra1 (gene 25674) (UniProt P07727); experiment: NVS_LGIC_rGlyRStrySens: NovaScreen (NVS) Ligand-Gated Ion Channel Assay for rat Glycine Receptor, Strychnine-sensitive (GlyRStrySens) (AID 2283341)
Outline: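 Radioligand displacement on rat spinal cord membranes, 1 hr, filter scintillation read-out. Single-concentration duplicate screen at 25 uM; chemicals meeting threshold (e.g., 30% inhibition) rerun in concentration-response up to 50 uM. Loss of binding fitted versus DMSO.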

[18] = target: rat Mineralocorticoid Receptor (MR), Nr3c2 (gene 25672) (UniProt P22199); experiment: NVS_NR_rMR: NovaScreen (NVS) Nuclear Receptor Binding Assay for rat Mineralocorticoid Receptor (MR) (AID 2283355)
rat Mineralocorticoid Receptor (MR), Nr3c2 (gene 25672), sequence (P22199 whole entry, looked up): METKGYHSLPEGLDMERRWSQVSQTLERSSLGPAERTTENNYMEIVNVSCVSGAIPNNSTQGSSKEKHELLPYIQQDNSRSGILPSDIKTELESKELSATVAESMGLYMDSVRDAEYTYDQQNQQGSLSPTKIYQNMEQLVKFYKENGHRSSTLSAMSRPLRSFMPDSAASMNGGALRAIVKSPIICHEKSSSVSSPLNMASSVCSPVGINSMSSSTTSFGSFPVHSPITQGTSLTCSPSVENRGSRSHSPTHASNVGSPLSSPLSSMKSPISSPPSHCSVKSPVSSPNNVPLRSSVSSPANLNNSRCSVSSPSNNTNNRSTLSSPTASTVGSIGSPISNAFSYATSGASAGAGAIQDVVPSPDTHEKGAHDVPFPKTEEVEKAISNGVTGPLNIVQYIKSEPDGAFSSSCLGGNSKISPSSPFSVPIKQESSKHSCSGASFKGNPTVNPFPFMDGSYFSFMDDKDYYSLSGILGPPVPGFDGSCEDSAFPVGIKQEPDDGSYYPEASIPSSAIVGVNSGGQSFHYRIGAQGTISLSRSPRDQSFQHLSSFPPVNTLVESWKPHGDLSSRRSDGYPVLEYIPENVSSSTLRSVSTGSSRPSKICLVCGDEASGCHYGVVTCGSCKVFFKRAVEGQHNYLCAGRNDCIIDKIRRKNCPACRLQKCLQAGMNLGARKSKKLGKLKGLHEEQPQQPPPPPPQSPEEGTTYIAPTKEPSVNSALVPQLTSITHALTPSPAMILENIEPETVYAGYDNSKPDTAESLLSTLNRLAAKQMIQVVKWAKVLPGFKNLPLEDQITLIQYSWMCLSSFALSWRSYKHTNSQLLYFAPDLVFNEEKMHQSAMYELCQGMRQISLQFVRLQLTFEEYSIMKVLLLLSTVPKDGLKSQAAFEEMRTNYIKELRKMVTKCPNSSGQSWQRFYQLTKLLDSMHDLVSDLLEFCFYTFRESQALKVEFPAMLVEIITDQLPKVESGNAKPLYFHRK
Outline: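 Cell-free radioligand binding to mineralocorticoid receptor from adrenalectomized rat brain supernatant, scintillation counting after 24 h. Primary screen in duplicate at 25 uM; actives retested in concentration series. Loss of specific binding versus DMSO.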

Measured: AC50

Oc1ccccc1-c1ccccc1
inactive: [2] | [3] | [4] | [5] | [6]
active: NCBI gene 100848466 31.3 µM | [1] 11.2 µM and 25.5 µM | [4] 66 µM | [5] 35.7 µM | [6] 57.5 µM

CCOC(=O)CC(SP(=S)(OC)OC)C(=O)OCC (stereo unspecified)
inactive: NCBI gene 100848466 | [8] | [2] | [3] | [9] | [10]
active: [7] 18.6 µM

CCCCC(CC)COC(=O)c1ccccc1C(=O)OCC(CC)CCCC (stereo unspecified)
inactive: NCBI gene 100848466 | [7] | [8] | [3] | [6]
active: [2] 66 µM | [4] 66.9 µM | [5] 50 µM

CCCC1COC(Cn2cncn2)(c2ccc(Cl)cc2Cl)O1 (stereo unspecified)
inactive: [11] | [2] | [3] | [10] | [12]
active: NCBI gene 100848466 17.9 µM | [7] 11.8 µM and 25 µM | [1] 9.99 µM | [9] 34.3 µM

CC1COC(Cn2cncn2)(c2ccc(Oc3ccc(Cl)cc3)cc2Cl)O1 (stereo unspecified)
inactive: [11] | [2] | [3] | [5] | [6]

C=CCC1=C(C)C(OC(=O)C2C(C=C(C)C)C2(C)C)CC1=O (stereo unspecified)
inactive: [11] | [1] | [13] | [8] | [2] | [3]

CCCCNC(=O)OCC#CI
inactive: [14] | [11] | NCBI gene 100848466 | [8] | [2] | [3] | [6]

CNC(=S)S
inactive: [15] | [7] | [2] | [3] | [4] | [5] | [6]

CN(C)C(=S)SSC(=S)N(C)C
inactive: [11] | [2] | [3] | [10] | [5] | [6]
active: [16] 8.97 µM | [9] 26.2 µM

CCCCNC(=O)n1c(NC(=O)OC)nc2ccccc21
inactive: [17] | [2] | [3] | [4] | [9] | [10] | [18] | [5] | [6]

N#CC(CCc1ccc(Cl)cc1)(Cn1cncn1)c1ccccc1 (stereo unspecified)
inactive: [11] | [2] | [3] | [5] | [6]

Reference: PubChem BioAssay (EPA / NIEHS)
